Screening data as filed in PubChem BioAssay.
Pf Dd2 growth – blocks growth of Plasmodium falciparum Dd2 parasites; activity change, % at 10 µM; AID 1159554; P. falciparum Dd2 growth, SYBR Green, 72 h; active compounds read low; 94,000 tested, 2.3% active; in the data active means activity change below about -80%
T cruzi growth – inhibitors of T. cruzi proliferation; 77,000 tested, 5.9% active; inhibition, % at 8.34 µM; T. cruzi beta-gal in NIH3T3, GalScreen luminescence, 90 h;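 active means mean inhibition above about 93%, with at least 55% of replicates each passing it, limit read from the data, passing the limit was not always enough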
C diff HTS – blocks growth of Clostridium difficile; growth activity, negative = inhibition, % at 16 µg/mL (by protocol); 86,000 tested, 0.25% active; Clostridium difficile clinical isolate growth, OD600, 24 h; active compounds read low;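 active means mean growth activity at or below -80% and every replicate also at or below -80%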
A number is an active result; - = inactive; . = no result given; ! = a repeat was not active. A selection: hits, their analogues and other compounds. The true share with any hit is near 6.7%.

SMILES | Pf Dd2 growth | T cruzi growth | C diff HTS
Cc1noc(C)c1NC(=O)Nc1ccc2c(c1)CC(=O)N([C@H](C)CO)C[C@H](C)[C@@H](CN(C)Cc1ccc3c(c1)OCO3)O2 | - | - | -
CC(C)c1cn(CC[C@@H]2CC[C@H](NC(=O)C3CCCCC3)[C@H](CO)O2)nn1 | . | . | -
C[C@H](CO)N1C[C@H](C)[C@@H](CN(C)C(=O)Nc2ccc(F)cc2)OCc2ccccc2-c2c(n(C)c3ccccc23)C1=O | -92 | - | -
CN1C(=O)c2cc(NC(=O)c3cccs3)ccc2OC[C@@H]2O[C@@H](CC(=O)N3CCCCC3)CC[C@H]21 | - | - | -
COc1ccc(S(=O)(=O)N[C@@H]2CC[C@@H](CC(=O)O)O[C@H]2CO)cc1 | - | - | -
COc1cccc(S(=O)(=O)N(C)C[C@H]2Oc3cc(C#CCN(C)C)ccc3S(=O)(=O)N([C@@H](C)CO)C[C@H]2C)c1 | - | - | -
C[C@H](CO)N1C[C@H](C)[C@@H](CN(C)C(=O)Nc2cccc3ccccc23)Oc2ccc(NC(=O)Nc3ccc(C(F)(F)F)cc3)cc2CC1=O | -85 | - | -
C[C@H]1CCCCO[C@H](CN(C)S(=O)(=O)c2ccc(F)cc2)[C@@H](C)CN([C@@H](C)CO)C(=O)c2cc(NC(=O)Cc3ccccc3)ccc2O1 | -89 | - | .
C[C@H]1CN([C@@H](C)CO)C(=O)c2cc(NC(=O)Nc3ccc(C(F)(F)F)cc3)ccc2O[C@@H]1CN(C)C(=O)Nc1cccc2ccccc12 | -95 | - | -
O=C(C[C@H]1CC[C@H]2[C@@H](COC[C@@H](O)CN2C(=O)c2ccc3c(c2)OCO3)O1)NC1CCC1 | - | - | -
COc1ccc(CNC(=O)C[C@@H]2CC[C@@H]3[C@H](COc4ccc(NC(C)=O)cc4C(=O)N3C)O2)cc1 | - | - | -
CNC(=O)C[C@@H]1CC[C@@H]2[C@H](COC[C@@H](O)CN2Cc2ccc(Cl)c(Cl)c2)O1 | - | - | -
C[C@@H]1CN([C@H](C)CO)C(=O)c2cc(NC(=O)Nc3cccc4ccccc34)ccc2O[C@@H](C)CCCCO[C@H]1CN(C)C(=O)c1ccccc1 | - | - | -
C[C@@H]1CN([C@H](C)CO)C(=O)c2c(c3ccccc3n2C)-c2ccccc2CO[C@@H]1CN(C)C(=O)C1CC1 | - | - | -
C[C@H](CO)N1C[C@H](C)[C@H](CN(C)S(=O)(=O)c2cccc(F)c2)Oc2cc(C#CCN(C)C)ccc2S1(=O)=O | - | . | -
CC(C)NC(=O)N(C)C[C@@H]1Oc2c(NC(=O)C3CCOCC3)cccc2C(=O)N([C@H](C)CO)C[C@H]1C | - | - | -
COc1ccccc1CNC(=O)C[C@H]1CC[C@H]2[C@@H](COc3ccc(NC(=O)c4ccno4)cc3C(=O)N2C)O1 | - | - | -
COCC(=O)Nc1ccc2c(c1)C(=O)N(C)C[C@@H](OC)[C@@H](C)CN(Cc1ccccn1)[C@@H](C)CO2 | - | - | .
C[C@@H]1CN([C@H](C)CO)C(=O)c2cccc(NC(=O)Nc3cccc4ccccc34)c2O[C@@H]1CN(C)C(=O)Nc1ccc(C(F)(F)F)cc1 | -92 | - | -
CC=Cc1ccc2n(c1=O)C[C@H]1[C@H](CO)[C@@H](C(=O)NCCC)[C@@H]2N1C(=O)c1ccncc1 (mixture of isomers) | - | . | -
CCNC(=O)[C@@H]1[C@@H](CO)[C@@H]2Cn3c(cccc3=O)[C@H]1N2C(=O)Nc1cc(F)ccc1F | - | . | -
N#C[C@@H]1[C@@H](c2ccccc2C2=CCCCC2)[C@@H](CO)N1S(=O)(=O)c1ccccc1 | - | . | -
C[C@H](CO)N1C[C@H](C)[C@@H](CN(C)C(=O)Nc2cccc3ccccc23)Oc2ccc(NC(=O)Nc3ccc(C(F)(F)F)cc3)cc2C1=O | -96 | - | -
C[C@@H]1CN([C@@H](C)CO)C(=O)c2cccc(NC(=O)C3CC3)c2O[C@@H]1CN(C)C(=O)Nc1ccc(C(F)(F)F)cc1 | -89 | - | -
O=C(C[C@H]1C[C@@H]2c3cc(NC(=O)C4CCC4)ccc3O[C@@H]2[C@@H](CO)O1)NCc1ccccc1F | - | . | -
SMILES | Pf Dd2 growth | T cruzi growth | C diff HTS
C[C@@H]1CCCCO[C@@H](CN(C)S(=O)(=O)c2cccs2)[C@H](C)CN([C@@H](C)CO)C(=O)c2cc(NC(=O)Nc3ccc4c(c3)OCO4)ccc2O1 | - | - | -
C[C@H](CO)N1C[C@H](C)[C@H](CN(C)Cc2ccc(C(=O)Nc3ccccc3N)cc2)Oc2ccc(NC(=O)Cn3cnnn3)cc2CC1=O | - | . | -
COc1ccc(S(=O)(=O)N(C)C[C@H]2OCCCC[C@H](C)Oc3ccc(NC(=O)Cc4ccccc4)cc3C(=O)N([C@H](C)CO)C[C@H]2C)cc1 | -84 | - | -
Cc1ccccc1-c1ccc(C2[C@H]3CNC[C@@H]2N3C(=O)Nc2ccc(Cl)cc2)cc1 (stereo not given in full) | - | . | -97.4!
COc1ccc(NC(=O)N(C)C[C@@H]2Oc3ccc(N(C)C)cc3C(=O)N([C@@H](C)CO)C[C@@H]2C)cc1 | - | - | -
C[C@H](CO)N1C[C@H](C)[C@@H](CN(C)C(=O)C2CCC2)Oc2cc(C#Cc3ccncc3)ccc2S1(=O)=O | - | - | -
Cc1ccc(-c2ccc(C3[C@@H]4CN(S(=O)(=O)c5ccc(C)cc5)C[C@H]3N4)cc2)cc1 (stereo not given in full) | - | . | -96.9
COc1ccc(-c2ccc([C@H]3[C@H]4CN(C(=O)c5ccc(F)cc5)CCCCN4[C@H]3CO)cc2)cc1 | - | - | -
O=C(C1CCCC1)N1CC[C@@H]2[C@H]1c1cc(C3=CCCCC3)ccc1N[C@@H]2CO | -92 | . | -
C[C@@H]1CCCCO[C@H](CN(C)C(=O)Nc2ccccc2)[C@@H](C)CN([C@@H](C)CO)C(=O)c2cc(NC(=O)Cc3ccccc3)ccc2O1 | - | - | .
C[C@H](CO)N1C[C@H](C)[C@H](CN(C)C(=O)c2cccnc2)Oc2ncc(-c3ccc(C#N)cc3)cc2C1=O | - | . | -
O=C(C[C@H]1CC[C@H]2[C@@H](COC[C@@H](O)CN2C(=O)c2ccccc2)O1)NCc1ccc(-c2ccccc2)cc1 | - | - | -
C[C@@H]1CCCCO[C@H](CN(C)S(=O)(=O)c2ccc(F)cc2)[C@@H](C)CN([C@H](C)CO)C(=O)c2cc(NC(=O)C3CCCCC3)ccc2O1 | - | - | -
C[C@@H]1CN([C@H](C)CO)C(=O)c2cc(NC(=O)C3CCCCC3)ccc2O[C@@H](C)CCCCO[C@@H]1CN(C)Cc1ccc2c(c1)OCO2 | - | - | -
Cc1ccc(S(=O)(=O)N(C)C[C@@H]2Oc3ccc(NC(=O)NC(C)C)cc3C(=O)N([C@H](C)CO)C[C@@H]2C)cc1 | - | - | -
N#Cc1cccc(-c2ccc(C3[C@@H]4CN(C(=O)Nc5ccc6c(c5)OCO6)C[C@H]3N4)cc2)c1 (stereo not given in full) | - | . | -
